Assay results from PubChem BioAssay AID1159580 (chemical genetic matrix, 2015).
The whole screen tested about 5,500 compounds, of which about 2,000 (36%) were called active. About 18% were inconclusive and are not listed. Rule as the data show it: active = normalized growth mostly below about 0.91 (no sharp cut-off); inconclusive = no clear call, values can overlap the other calls; inactive = mostly above about 0.92. This is one part of the list.

Experiment: chemical genetic growth profiling, strain panel (AID 1159580);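 also: tested at 20 µM; growth read once vehicle control cultures reached saturation at 30 °C; 1 = growth at the plate median or of vehicle wells; lower values mean less growth of the strain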
Conditions: growth OD

Measured: normalized growth

CC(=O)Oc1cccc(O)c1
inactive: S. cerevisiae deletion strains, locus YJR075W, strain HOC1, stronger effect = lower value 1 | S. cerevisiae deletion strains, locus YKL009W, strain mrt4, stronger effect = lower value 1.01 | S. cerevisiae deletion strains, locus YKL068W, stronger effect = lower value 1 | S. cerevisiae deletion strains, locus YKL085W, strain MDH1 (second series), stronger effect = lower value 1 | S. cerevisiae deletion strains, locus YKL085W, strain MDH1, stronger effect = lower value 1 | S. cerevisiae deletion strains, locus YKL160W, strain elf1, stronger effect = lower value 1.01 | S. cerevisiae deletion strains, locus YKL190W, strain CNB1, stronger effect = lower value 1 | S. cerevisiae deletion strains, locus YKR001C, strain vps1, stronger effect = lower value 1.02 | S. cerevisiae deletion strains, locus YKR026C, strain gcn3, stronger effect = lower value 1.01 | S. cerevisiae deletion strains, locus YKR091W, strain srl3, stronger effect = lower value 1.01 | S. cerevisiae deletion strains, locus YLL001W, strain dnm1, stronger effect = lower value 1.02 | S. cerevisiae deletion strains, locus YLL026W, stronger effect = lower value 1.01 | S. cerevisiae deletion strains, locus YLL041C, strain sdh2, stronger effect = lower value 1.01 | S. cerevisiae deletion strains, locus YLR027C, strain aat2, stronger effect = lower value 1.03 | S. cerevisiae deletion strains, locus YLR039C, strain RIC1, stronger effect = lower value 1.04 | S. cerevisiae deletion strains, locus YLR058C, strain SHM2, stronger effect = lower value 1.01 | S. cerevisiae deletion strains, locus YLR102C, strain apc9, stronger effect = lower value 1.01 | S. cerevisiae deletion strains, locus YLR113W, strain HOG1, stronger effect = lower value 0.982 | S. cerevisiae deletion strains, locus YLR221C, strain rsa3, stronger effect = lower value 1.03 | S. cerevisiae deletion strains, locus YLR258W, strain gsy2, stronger effect = lower value 1.02 | S. cerevisiae deletion strains, locus YLR262C, strain YPT6 (second series), stronger effect = lower value 1.04 | S. cerevisiae deletion strains, locus YLR262C, strain YPT6, stronger effect = lower value 1.05 | S. cerevisiae deletion strains, locus YLR268W, strain sec22, stronger effect = lower value 1.02 | S. cerevisiae deletion strains, locus YLR320W, strain mms22, stronger effect = lower value 1.04 | S. cerevisiae deletion strains, locus YLR330W, strain CHS5, stronger effect = lower value 1.01 | S. cerevisiae deletion strains, locus YLR342W, strain FKS1 (second series), stronger effect = lower value 1.01 | S. cerevisiae deletion strains, locus YLR342W, strain FKS1, stronger effect = lower value 1.03 | S. cerevisiae deletion strains, locus YLR357W, strain rsc2, stronger effect = lower value 1.02 | S. cerevisiae deletion strains, locus YLR370C, strain arc18, stronger effect = lower value 1.01 | S. cerevisiae deletion strains, locus YLR371W, strain rom2, stronger effect = lower value 1 | S. cerevisiae deletion strains, locus YLR384C, strain iki3, stronger effect = lower value 1.01 | S. cerevisiae deletion strains, locus YLR418C, strain cdc73, stronger effect = lower value 1.05 | S. cerevisiae deletion strains, locus YML016C, strain PPZ1, stronger effect = lower value 1.01 | S. cerevisiae deletion strains, locus YML032C, strain rad52, stronger effect = lower value 1.02 | S. cerevisiae deletion strains, locus YML120C, strain ndi1, stronger effect = lower value 1.01 | S. cerevisiae deletion strains, locus YML124C, strain tub3, stronger effect = lower value 1.01 | S. cerevisiae deletion strains, locus YMR058W, strain fet3, stronger effect = lower value 1.03 | S. cerevisiae deletion strains, locus YMR078C, strain ctf18, stronger effect = lower value 1.02 | S. cerevisiae deletion strains, locus YMR125W, strain sto1, stronger effect = lower value 1.03 | S. cerevisiae deletion strains, locus YMR129W, stronger effect = lower value 1.01 | S. cerevisiae deletion strains, locus YMR205C, strain PFK2, stronger effect = lower value 1.03 | S. cerevisiae deletion strains, locus YMR223W, strain ubp8, stronger effect = lower value 1.02 | S. cerevisiae deletion strains, locus YMR231W, strain pep5, stronger effect = lower value 1.01 | S. cerevisiae deletion strains, locus YMR263W, strain SAP30, stronger effect = lower value 1 | S. cerevisiae deletion strains, locus YMR307W, strain GAS1, stronger effect = lower value 0.985 | S. cerevisiae deletion strains, locus YNL067W, strain RPL9B, stronger effect = lower value 0.996 | S. cerevisiae deletion strains, locus YNL071W, strain lat1, stronger effect = lower value 1.02 | S. cerevisiae deletion strains, locus YNL128W, strain TEP1, stronger effect = lower value 1.01 | S. cerevisiae deletion strains, locus YNL183C, strain NPR1, stronger effect = lower value 0.938 | S. cerevisiae deletion strains, locus YNL209W, strain ssb2, stronger effect = lower value 1.04 | S. cerevisiae deletion strains, locus YNL233W, strain BNI4, stronger effect = lower value 0.993 | S. cerevisiae deletion strains, locus YNL248C, strain rpa49, stronger effect = lower value 1.03 | S. cerevisiae deletion strains, locus YNL250W, strain rad50, stronger effect = lower value 1.06 | S. cerevisiae deletion strains, locus YNL271C, strain bni1, stronger effect = lower value 1.01 | S. cerevisiae deletion strains, locus YNL298W, strain CLA4, stronger effect = lower value 1.03 | S. cerevisiae deletion strains, locus YNL307C, strain MCK1, stronger effect = lower value 1.02 | S. cerevisiae deletion strains, locus YNL322C, strain KRE1 (second series), stronger effect = lower value 1.01 | S. cerevisiae deletion strains, locus YNR049C, strain mso1, stronger effect = lower value 1 | S. cerevisiae deletion strains, locus YNR052C, strain pop2, stronger effect = lower value 1.01 | S. cerevisiae deletion strains, locus YOL006C, strain TOP1, stronger effect = lower value 0.999 | S. cerevisiae deletion strains, locus YOL012C, strain htz1 0.912 | S. cerevisiae deletion strains, locus YOL147C, strain pex11, stronger effect = lower value 1.01 | S. cerevisiae deletion strains, locus YOR001W, strain rrp6, stronger effect = lower value 1.05 | S. cerevisiae deletion strains, locus YOR061W, strain CKA2, stronger effect = lower value 1.01 | S. cerevisiae deletion strains, locus YOR069W, strain VPS5, stronger effect = lower value 1 | S. cerevisiae deletion strains, locus YOR070C, strain gyp1, stronger effect = lower value 1.02 | S. cerevisiae deletion strains, locus YOR080W, strain dia2, stronger effect = lower value 1.01 | S. cerevisiae deletion strains, locus YOR083W, strain WHI5, stronger effect = lower value 1.01 | S. cerevisiae deletion strains, locus YOR106W, strain vam3, stronger effect = lower value 1.02 | S. cerevisiae deletion strains, locus YOR136W, strain idh2, stronger effect = lower value 1.02 | S. cerevisiae deletion strains, locus YOR144C, strain elg1, stronger effect = lower value 1.01 | S. cerevisiae deletion strains, locus YOR184W, strain ser1, stronger effect = lower value 1.03 | S. cerevisiae deletion strains, locus YOR231W, strain MKK1, stronger effect = lower value 0.977 | S. cerevisiae deletion strains, locus YOR265W, strain rbl2, stronger effect = lower value 1 | S. cerevisiae deletion strains, locus YOR270C, strain vph1, stronger effect = lower value 1.07 | S. cerevisiae deletion strains, locus YOR290C, strain snf2, stronger effect = lower value 1.01 | S. cerevisiae deletion strains, locus YOR316C, strain cot1, stronger effect = lower value 1.01 | S. cerevisiae deletion strains, locus YPL051W, strain arl3, stronger effect = lower value 1.04 | S. cerevisiae deletion strains, locus YPL078C, strain atp4, stronger effect = lower value 1.03 | S. cerevisiae deletion strains, locus YPL106C, strain sse1, stronger effect = lower value 1.01 | S. cerevisiae deletion strains, locus YPL240C, strain hsp82, stronger effect = lower value 1.03 | S. cerevisiae deletion strains, locus YPL241C, strain CIN2, stronger effect = lower value 1.01 | S. cerevisiae deletion strains, locus YPL256C, strain CLN2, stronger effect = lower value 0.951 | S. cerevisiae deletion strains, locus YPR119W, strain clb2, stronger effect = lower value 1.01 | S. cerevisiae deletion strains, locus YPR141C, strain kar3, stronger effect = lower value 1.01 | S. cerevisiae deletion strains, locus YPR163C, strain tif3, stronger effect = lower value 1.02 | S. cerevisiae deletion strains, locus YPR167C, strain met16, stronger effect = lower value 1.01 | S. cerevisiae deletion strains, strain wtn01, stronger effect = lower value 1.03 | S. cerevisiae strains, strain wild type, stronger effect = lower value 1.01
